Assay outcomes from PubChem.
Hits are enriched below; roughly 5.4% of the tested compounds scored in any of these assays.
Mdm2 MdmX PPI: inhibitors of human Mdm2-MdmX association, primary screen, cell-based, luminescence, split luciferase, SaOS-2, uHTS; Protein Mdm4 (Homo sapiens) + E3 ubiquitin-protein ligase Mdm2 (Homo sapiens), …; 330,000 compounds, 3% hits; SaOS-2 split-luciferase Mdm2/MdmX complementation; inhibition, % at 8 µM;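 active = inhibition of at least 50% at 8 µM in the primary screen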
Target sequence (O15151 whole entry, looked up): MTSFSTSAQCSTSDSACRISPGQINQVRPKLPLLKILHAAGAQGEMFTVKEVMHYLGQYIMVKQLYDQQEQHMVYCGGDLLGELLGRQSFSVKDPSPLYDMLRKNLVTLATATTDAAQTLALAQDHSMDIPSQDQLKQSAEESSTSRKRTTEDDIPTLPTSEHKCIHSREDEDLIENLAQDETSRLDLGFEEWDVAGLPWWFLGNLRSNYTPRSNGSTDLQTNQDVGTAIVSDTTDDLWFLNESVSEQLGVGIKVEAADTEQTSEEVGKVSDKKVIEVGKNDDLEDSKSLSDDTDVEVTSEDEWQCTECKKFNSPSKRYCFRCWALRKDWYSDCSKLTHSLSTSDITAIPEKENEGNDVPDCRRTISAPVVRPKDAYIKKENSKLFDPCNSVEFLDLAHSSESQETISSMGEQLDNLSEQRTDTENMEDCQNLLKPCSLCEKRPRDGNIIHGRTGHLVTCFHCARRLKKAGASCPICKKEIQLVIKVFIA
Target sequence (Q00987 whole entry, looked up): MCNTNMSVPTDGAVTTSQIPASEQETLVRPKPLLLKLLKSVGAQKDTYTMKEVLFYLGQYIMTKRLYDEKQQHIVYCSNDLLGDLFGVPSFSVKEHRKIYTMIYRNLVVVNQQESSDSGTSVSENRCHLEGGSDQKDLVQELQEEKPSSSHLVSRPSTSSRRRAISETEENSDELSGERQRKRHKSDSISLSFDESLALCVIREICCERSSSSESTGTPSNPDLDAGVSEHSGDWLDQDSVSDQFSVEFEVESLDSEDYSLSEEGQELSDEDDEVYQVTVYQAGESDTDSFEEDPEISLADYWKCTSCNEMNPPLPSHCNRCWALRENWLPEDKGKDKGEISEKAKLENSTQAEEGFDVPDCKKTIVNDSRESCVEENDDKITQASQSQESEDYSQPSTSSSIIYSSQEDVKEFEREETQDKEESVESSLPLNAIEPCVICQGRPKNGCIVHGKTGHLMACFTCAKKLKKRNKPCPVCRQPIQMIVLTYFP
MPTP block: mitochondrial permeability transition pore inhibitors, primary screen, biochemical, isolated mouse mitochondria, absorbance. AID 602449, 2012. Ca2+ swelling absorbance, 30 min. 360,000 compounds, 1.4% hits. inhibition, % at 10 µM;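 active = inhibition of 50% or more, scaled per plate between neutral and stimulator controls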
Beta cell apopt: inhibitors of cytokine-induced beta cell apoptosis, primary screen, luminescence. INS-1E cytokine-induced death, ATP luminescence, 48 h; percent of positive-control rescue, neutral wells zero. AID 435005, 2010. protection from apoptosis, % (test concentration not listed). 300,000 compounds, 0.8% hits;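 active = Every replicate reaches about 75%, or at least half do and their mean reaches it too, limit read from the data; inconclusive = At least half of replicates reach the limit but their mean does not; inactive = Under half of replicates reach the limit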;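 note: higher means more ATP so stronger rescue from cytokine killing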
Calb FLC: C. albicans growth inhibition with fluconazole, primary screen, CaCi-2 strain, Alamar Blue fluorescence | C. albicans CaCi-2 (fluconazole-resistant clinical isolate) + fluconazole, 48 h | growth inhibition, % (test concentration not listed) | 300,000 compounds, 0.57% hits;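 active = growth inhibition above about 58% in most replicates, limit read from the data, passing the limit was not always enough; inconclusive = exactly half the replicates above a set limit; inactive = most replicates below a set limit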;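 note: all wells also contain fluconazole at 8 µg/ml as a sub-toxic cotreatment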
SKKanGAS inh: S. pyogenes SKKanGAS growth inhibitors in kanamycin, primary screen, streptokinase expression inhibitor project, SKKanGAS strain, BacTiter-Glo luminescence | 6 h | inhibition, % at 7.5 µM | 300,000 compounds, 1.3% hits | AID 1662, 2009;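 active = mean replicate score, as percent of positive control median, at least 50; inconclusive = mean below 50 but one replicate at or above 50; inactive = mean and every replicate below 50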;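 note: strain carries kanamycin resistance gene driven by streptokinase promoter and grows in 40 µg/ml kanamycin; loss of luminescence reflects streptokinase promoter inhibition or plain growth inhibition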
CSC inhib: cancer stem cell viability inhibitors, primary screen, luminescence | inhibition, % at 7.5 µM | 300,000 compounds, 1.1% hits | cancer stem cell-like cells viability | AID 2717, 2010; in the data active = inhibition above about 75%; inconclusive = no clear call, values can overlap the other calls; tested in HMLE shEcad cells
MPTP counter: fluorescence retest of MPTP screen hits in isolated mitochondria, single concentration | shares compounds with MPTP block | inhibition, % at 10 µM | membrane potential, Rhodamine 123 fluorescence | 5,000 compounds, 78% hits; in the data active = inhibition above about 22%
MPTP abs DR: mitochondrial permeability transition pore inhibitors, dose response, biochemical, absorbance, uHTS hits; shares compounds with MPTP block; isolated mitochondria swelling; IC50, µM; 780 compounds, 58% hits; AID 651561, 2012; in the data active = IC50 below about 20 µM
MPTP counter DR: fluorescent counter-screen in isolated mitochondria, dose response, counter-screen for MPTP inhibitor project, biochemical, fluorescence, uHTS hits | shares compounds with MPTP block | IC50, µM | isolated mitochondria counterscreen, fluorescence read-out | 780 compounds, 49% hits; in the data active = IC50 below about 80 µM
Large screens that a line does not name were inactive (follow-up assays come after a bar, where shown); ! = a repeat was not active.

Fc1ccc(CNCc2cccc(Br)c2)cc1	none
CC(=O)c1c(C)[nH]c(C(=O)N2CCc3ccccc32)c1C	none (no result: Calb FLC, CSC inhib)
Cc1ccc(NC(=S)NC(NC(=O)c2ccccc2C)C(Cl)(Cl)Cl)c(C)c1 (configuration not stated)	MPTP block 92.8 | MPTP counter 81.9
Cc1ccccc1NC(=S)NC(NC(=O)COc1ccccc1)C(Cl)(Cl)Cl (configuration not stated)	MPTP block 80.1 | MPTP counter 82.9
Cc1ccc(OCCNC(=O)c2cc(C(=O)NCCOc3ccc(C)cc3)cc([N+](=O)[O-])c2)cc1	MPTP block 74 | MPTP counter 83
O=C(Nc1ccc(F)cc1)C1CC2CCC1C2 (configuration not stated)	none
CN(C)Cc1c(C(=O)N/N=C/c2cccc(OCc3c(F)cccc3Cl)c2)nnn1-c1nonc1N	MPTP block 61 | MPTP counter inactive | MPTP abs DR 6.3 | MPTP counter DR <2.5
COc1cc(NC(=O)c2cc(Cl)ccc2Cl)ccc1-c1cc2ccccc2oc1=O	none (no result: CSC inhib)
CCOc1ccc2nc(SCC(=O)Nc3ccc4c(c3)OCO4)sc2c1	MPTP block 75.3 | MPTP counter 69.0
CCCC(=O)NC(Nc1cc(C(F)(F)F)ccc1Cl)C(Cl)(Cl)Cl (configuration not stated)	MPTP block 90 | MPTP counter 93
O=C1/C(=C/c2ccc(O)c(O)c2)SC(=S)N1Nc1ccccc1	MPTP block 100.9, Calb FLC 114.2 (no result: Mdm2 MdmX PPI, Beta cell apopt, CSC inhib) | MPTP counter 55.8
C[C@H](NC(=O)c1[nH]cnc1C(=O)Nc1ccccc1)c1ccccc1	none (no result: Calb FLC, SKKanGAS inh)
O=C(Nc1cccc(Cl)c1)c1ccc(F)c(S(=O)(=O)NCc2cccs2)c1	MPTP block 77, Calb FLC inconclusive | MPTP counter 84
Cc1ccc(C(=O)C[n+]2ccc3ccccc3c2)cc1	none
CN(C)/C=N/c1cc(=O)[nH]c(=O)n1Cc1ccccc1	none
Cc1nc2ccc(NS(=O)(=O)c3ccc(C)c(C)c3)cc2s1	MPTP block 96.3 | MPTP counter 94.4
Oc1ccc2ccccc2c1-c1sc(Nc2ccccc2)n[n+]1-c1ccc(F)cc1	none
Cc1ccc(NC(=O)CN2CCCN(S(=O)(=O)c3ccc(Br)s3)CC2)cc1	Calb FLC inconclusive
Cc1[nH]c2ccccc2c1CC#N	none
COc1ccc(O)c(/C=C2/SC(=S)N(Cc3ccccc3)C2=O)c1	none
CC1(C)Cc2ccccc2-c2n[nH]c(=S)n21	none (no result: Beta cell apopt, CSC inhib)
CCCCCCN1C=C/C(=C\C=C(C#N)C#N)c2ccccc21	MPTP block 51.0 | MPTP counter inactive | MPTP abs DR 9.33 | MPTP counter DR <2.5
O=C(COc1c(F)c(F)c(C(F)(F)F)c(F)c1F)Nc1ccc(N2CCOCC2)c(Cl)c1	MPTP block 90 | MPTP counter 78
CC(=O)c1cccc(S(=O)(=O)Nc2ccc3nc(C)sc3c2)c1	MPTP block 91.3 | MPTP counter 57.4
O=[N+]([O-])c1ccccc1N/N=C/c1c[nH]c2ccccc12	none
CC(=O)c1ccc(NC(=S)Nc2ccc(Br)c(Cl)c2)cc1	MPTP block 96.2, SKKanGAS inh 94.6 (no result: CSC inhib) | MPTP counter 100.2
CCC1=NN(C(=O)c2ccc(Cl)cc2)C(O)(c2ccccc2)C1 (configuration not stated)	none
CN1CCN(c2ccccc2NC(=O)c2ccc(OCc3ccccc3)cc2)CC1	MPTP block 78.0 (no result: Calb FLC, SKKanGAS inh) | MPTP counter inactive | MPTP abs DR 9.43 | MPTP counter DR inactive
COc1ccc(NC(=O)NC23CC4(C)CC(C)(CC(C)(C4)C2)C3)cc1	MPTP block 97 | MPTP counter 48
COc1cc(S(=O)(=O)Nc2ccc3nc(C)sc3c2)ccc1NC(C)=O	MPTP block 68.4 (no result: Calb FLC, SKKanGAS inh) | MPTP counter 86.3
CC1=NN(c2ccccc2)C(=O)/C1=C/N(C)C	none
CC(C)(C)N(Cc1ccccc1)C(=O)CSc1nc2ccccc2c(=O)[nH]1	none
CC(C)CC1C(=O)N(Cc2cn(CCC3OCCCO3)nn2)CCS(=O)(=O)N1Cc1ccc(-c2ccc(F)cc2)cc1 (configuration not stated)	none (no result: Mdm2 MdmX PPI, Beta cell apopt, Calb FLC, SKKanGAS inh, CSC inhib)
CCC(C)[C@@H](NC(=O)OC(C)(C)C)c1nnc(S(=O)(=O)Cc2cccc(C)c2)o1 (some centres not stated)	MPTP block 90.7 (no result: Mdm2 MdmX PPI, Beta cell apopt, CSC inhib) | MPTP counter inactive
Cc1ccc(S(=O)(=O)NCC(=O)N2CCN(c3ccccc3F)CC2)cc1	none
S=C(NCCc1ccc(Cl)cc1)Nc1ccc(Cl)cc1Cl	MPTP block 86 | MPTP counter 86
O=C(CC(c1ccccc1)C1CCCCC1=O)c1ccccc1 (configuration not stated)	none (no result: Mdm2 MdmX PPI, Beta cell apopt, Calb FLC, SKKanGAS inh, CSC inhib)
Cc1cccc(NC(=O)c2sc(C)nc2C)c1	none
Cc1cc(=S)[nH]c(=S)[nH]1	none
C=C(C)CSc1cc(C)c(C#N)c2nc3ccccc3n12	MPTP block 53.9 (no result: CSC inhib) | MPTP counter 56.4
CCOC(=O)CSc1nc2cc(C(=O)NCc3ccco3)ccc2c(=O)n1C1CCCCC1	none
COc1ccc(NC(=S)Nn2cnnc2)cc1OC	none
CCN1CCN(c2ccc(NC(=O)c3ccc(Cl)c(S(=O)(=O)N4CCCC4)c3)cc2)CC1	none (no result: Beta cell apopt, Calb FLC, SKKanGAS inh, CSC inhib)
Cc1ccc(-c2noc(CCC(=O)NC3CCN(Cc4ccccc4)CC3)n2)cc1	MPTP block 72.1 (no result: Mdm2 MdmX PPI, Beta cell apopt, CSC inhib) | MPTP counter inactive | MPTP abs DR inactive | MPTP counter DR 34.2
COC(=O)c1cn[nH]c1NC(=S)Nc1ccccc1C	none (no result: Beta cell apopt, CSC inhib)
Cc1ccc(-c2cc(C(F)(F)F)n3nc(C(=O)N4CCN5CCCC5C4)cc3n2)cc1 (configuration not stated)	none
CCC(=O)NCCCCCCNC(=O)CC	none
O=S(=O)(NCC(Nc1ccc(Cl)cc1)c1ccccc1)c1ccc(Cl)cc1 (configuration not stated)	MPTP block 87 | MPTP counter 85
O=C(/C=C/c1ccc(O)c(O)c1)c1ccccc1O	MPTP block 73 | MPTP counter 63
COc1cc(NC(=O)C(=O)NNC(=O)C2CCCCC2)c(OC)cc1Cl	none
